# Measured values published in the supplement of paper PMC11417369.
# ± gives the standard deviation of the averaged measurements. Over roughly 25,000 sequences, “ln(normalized median fluorescence intensity)” has its median near 8.9; the highest 2% begin near 10. The sample as a whole holds a higher share of the highest values than the screen did.
# System: PfAP2-LT AP2 domain (GST-tagged)
# Assay: gcPBM binding intensity (ln(normalized median fluorescence intensity)); higher = stronger DNA binding
# In short: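 Probes on an Agilent 4 × 180k array were primer-extended, double-stranded and 36 bp long, taken from intergenic genomic regions, with negative controls added. GST-tagged P. falciparum DNA-binding domains from E. coli, about 25 μg on average, were applied to the array for 1 h in 1× PBS containing 1% milk, 0.2 mg/ml BSA, 0.5% salmon testes DNA and 0.03% Triton X-100. Binding intensity, obtained after Alexa488 anti-GST antibody detection and a 488 nm scan, is the highest Masliner-normalised natural-log median intensity across replicate spots of either probe orientation.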
row,Sequence,gcPBM binding intensity (ln)
1,ACCCTATATGTAACTACACACCGCATATTGTTTACT [CACACA_site3071],9.46 ± 0.42
2,ATAATCCTTAAACACACACACACACTAATAAATAAA [CACACA_site8052],10.1 ± 0.25
3,TTTATATTTAAATGCATGCACTTTCTATTTTTTTTT [GTGCAC_site9959],9.13 ± 0.53
4,TACATACATACATACACACACACATATATATACATA [CACACA_site853],10.1 ± 0.23
5,GGAAAAAATATATGCACACCCCCCAAAAAAAAAAAA [CACACA_site2222],10.5 ± 0.13
6,CGAACAAACAAATAAACACACAAAAAAAAATATATA [CACACA_site1825],9.11 ± 0.5
7,CATACACATACACATACACACGCATAGAAACATACG [CACACA_site8666],9.55 ± 0.51
8,TTTCTTTATTTATAATAATTTTTTATTAAAAATAGA [CACACA_negctrl_site1610],8 ± 0.49
9,TATATTATGACCACCACACACCTATACACATAACAT [CACACA_site7199],9.45 ± 0.16
10,AAAAATTTGGCATACACACACACACGCACACGCACA [CACACA_site6422],10.2 ± 0.21
11,ACATATATATAATATATATTTTTCGTGTGGTGTCAC [CACACA_negctrl_site543],8.84 ± 0.42
12,TTCCCCCCCAGACACACACACACATACATACCACAT [CACACA_site2305],11.1 ± 0.77
13,GGAAATTAACAGAACACAATGTAACAATTTCTAACA [CACACA_negctrl_site1250],8.85 ± 0.4
14,TTTTATGCTCAATTATTAAGAAATACTTTTTCTTCC [XGTACX_negctrl_site208],8.45 ± 0.68
15,AAAAGGAAAAATATCACACATATATATATATATATA [CACACA_site5586],9.76 ± 0.45
16,TATAACACACAATGATGTACATTACATTATTTTTTA [XGTACX_site2076],8.79 ± 0.45
17,CACACGCACGGACACACACACAAAAAAAAAAAGAAA [CACACA_site6378],9.34 ± 0.58
18,AAGCATACATCAAGCACACACACACCCACACCCACA [CACACA_site372],10.3 ± 0.42
19,AATATAATATAAGGATCACACACAAACACCCATATA [CACACA_site8084],9.77 ± 0.2
20,AGTATACAGATATATACACACATATATATATATATA [CACACA_site4323],9.935 ± 0.021
21,ATGTTATATTTTTTTATACACACTGGAATATATAAA [CACACA_site215],8.64 ± 0.34
22,TTACACAAGGATAAAAACATATGTATGATTATATAT [CACACA_negctrl_site654],8.89 ± 0.47
23,AGCACAAGCACAAGCACACATTTATATATAAATACA [CACACA_site4642],9.1 ± 0.47
24,TCTCATAGTAGACACACACACACACGCACATATATA [CACACA_site6916],10.1 ± 0.31

row,Sequence,gcPBM binding intensity (ln)
1,ATATATATTTATATATGTACATATTTTTGTGTATTT [XGTACX_site1183],9.14 ± 0.44
2,TCTTTTTTTTTTACTAGTACTTAAAAAAAAAATATG [XGTACX_site4395],8.28 ± 0.55
3,CAGACGCACGTATTTGCACACATTGCCACGTAATTA [CACACA_site3349],9.28 ± 0.37
4,ATAAAATTATATACTCGTACACAAAAAAAAAAAATA [XGTACX_site6035],8.77 ± 0.47
5,ACAAACAAAGAAAGAACACACATACACAAGATACCT [CACACA_site7353],9.54 ± 0.26
6,TTCTTTTTTCAACACACACACACAAGAAAATATATA [CACACA_site9019],9.51 ± 0.16
7,CAACAACAAAAAAAAAAATAATAATAATAAAAAATA [TGCATGCA_negctrl_site271],8.71 ± 0.5
8,CCAACATGCAGACGCACACACAAAAAAAGCATGCAT [CACACA_site74],9.54 ± 0.4
9,TTTTTTATATATGTGTGTGTGTGTGTGTCAAGTTTA [GTGCAC_negctrl_site460],10.3 ± 0.24
10,CATACATATAAACACACACACACACCCACCCACAAA [CACACA_site8059],10.4
11,CAATAATATATATATTGTACATTTTTTTTTATTATT [XGTACX_site3149],8.7 ± 0.38
12,AAAATACATAAACACACACACACACCGATATATATA [CACACA_site9186],10.43 ± 0.092
13,TTAAACTTGAAACACACACACACACCCATATAAAAA [CACACA_site758],10.1 ± 0.064
14,CAATCAAATGGACACACACACACCTAAACATAAAAG [CACACA_site5524],10 ± 0.3
15,AAAAATAAATTTAGTTGTACTTTATTATTTTAAATA [XGTACX_site3067],8.28 ± 0.37
16,TTTAAACAAGGATCCACACACCCCAAAAAAAAAAGA [CACACA_site680],9.26 ± 0.4
17,ATTATTTTTTTTGAAGTGCAATATTATTTTTAATCA,8.46 ± 0.45
18,TATATACATATATGTACACACATTACAGATGTACAT [CACACA_site966],9.21 ± 0.38
19,AAGAACAGAACGTACACACACATATTTATATTTATA [CACACA_site7594],9.55 ± 0.3
20,ATAAATAAAGGACACACACACACACTAGAAAAAAAA [CACACA_site5450],10.2 ± 0.3
21,CACAAGAAAATTCACACACACACATATATATATATA [CACACA_site3880],10.2 ± 0.14
22,ATTAAACCGTGGGAGCACACACACACACACACACAT [TGCATGCA_negctrl_site72],10.6 ± 0.4
23,AATAGGATATGGTACATTTTTTGTATACTTTTTGTT [CACACA_negctrl_site1804],8.91 ± 0.47
24,CAACAAAAGAAACACACACACACAAACACAAAAAAA [CACACA_site3389],9.91 ± 0.16

row,Sequence,gcPBM binding intensity (ln)
1,AAAAATTATGGACACACACACATATATATATATATT [CACACA_site4717],9.8 ± 0.11
2,CCAACATGCCCACGCACACACAAAAAAAGCATGCAT [CACACA_site4217],9.51 ± 0.4
3,ATTTCTCTATCGTAATGTACATAAAAAATGAAAAAA [XGTACX_site1201],8.51 ± 0.51
4,TAAAAGAAATAATATACACACATATATAAAAATAAA [CACACA_site1329],8.94 ± 0.41
5,TAAATTAAAAAACACACACACAAAAAAAAAAAAAAA [CACACA_site2263],9.41 ± 0.51
6,ATATATATATGTATGTATATATATATATATATGTTT [CACACA_negctrl_site248],9.08 ± 0.34
7,CAAAAAATGAAACACACACACACACCCATAAATAAA [CACACA_site1231],10.12 ± 0.035
8,ATGTTACACCGACACACACACATAAAAAAACAAAAA [CACACA_site5750],9.61 ± 0.42
9,TTAACTATAATAAAATGTACATATGTAACATATATA [XGTACX_site7790],8.66 ± 0.4
10,CTCCATATGAAACACACACACAAATGAAAAAAATAT [CACACA_site3018],9.82 ± 0.4
11,CAAAAATAAACTATAGTACACACTTATTATTATGAA [CACACA_site2702],8.8 ± 0.49
12,AAATGGAAAAGGTGTACACAAAAAAAAGGGAAAAGC [CACACA_site5331],9.37 ± 0.5
13,GACAAAAAATTAAAATAAAATAATAATATAATAAAA [GTGCAC_negctrl_site234],8.55 ± 0.67
14,AATATAAGGATATATACACACATAAATACATACATA [CACACA_site7859],9.25 ± 0.45
15,TAAAAGTAAAGACATGCATGCATTGGTATCTTTTAC [TGCATGCA_site665],8.95 ± 0.35
16,ATTCTACACGCACATACACACATATAAATATAAATA [CACACA_site7582],9.24 ± 0.35
17,TTTTTTAAATAATATTGTACAAAAAATGTATAAATA [XGTACX_site3010],8.44 ± 0.42
18,TCGTCTCTTCTTGTTCTGTTTTAGAAGGCTATATAT [CACACA_negctrl_site180],8.88 ± 0.44
19,ATTAATTATTTCAATGCATGTGAACACTATATATAA [TGCATGCA_site600],8.84 ± 0.42
20,AATATTTTTATATATATACACACTTACATATATATA [CACACA_site3609],8.91 ± 0.4
21,GTAATACCCAAACACACACACATACCCATATATATA [CACACA_site5510],10.1 ± 0.29
22,ATATATATATATGTTAGTACTTATATTGAAATGGTA [XGTACX_site1406],9.05 ± 0.042
23,AATTAACCGAAACACACACACATATATATATATATA [CACACA_site3963],10.24 ± 0.064
24,TATATATATTTATGTTGTACAAAATATTATTACGTA [XGTACX_site5384],8.57 ± 0.36

row,Sequence,gcPBM binding intensity (ln)
1,TATATATATTATAATACATGCGGTGATGAAAGTTAT [TGCATGCA_site924],9.07 ± 0.58
2,AACTGCAAAAAAAGACGTACAAATTATTAATTGCAA [XGTACX_site8929],8.88 ± 0.54
3,CATATAATTATTTTCACACATATAACTACATCTATA [CACACA_site5915],8.82 ± 0.43
4,GAATAATATGGACATACACACATATACATACATATA [CACACA_site2114],9.27 ± 0.39
5,AAGGTATTTATAACTACACACTTATTTATAACCTAA [CACACA_site6194],8.7 ± 0.43
6,GTTATATGTTATATATATATATATATATATATATAT [TGCATGCA_negctrl_site428],9.51 ± 0.27
7,AAAAAAAAAAAAAAAAAAAAACACCCAAAAAAATAT [XGTACX_negctrl_site210],8.86 ± 0.44
8,CACGCATACAGACACACACACACACCCATATATATA [CACACA_site636],10.2 ± 0.37
9,ATATTTAGGAAAAATAGTACACATTTAAATAATAAT [XGTACX_site7989],8.68 ± 0.47
10,TATGTGCACCCATGTACATGCGGACATATGTTATAT [TGCATGCA_site383],9.04 ± 0.42
11,ATTATGCACCAACACACACACACACCCCTAAAAAAT [CACACA_site2568],10.04 ± 0.057
12,AAACATAAGAAACACACACACATATATATATATATA [CACACA_site3642],10.32 ± 0.064
13,TAAAATAAAACAAACACACACACACCGACACAAAAA [CACACA_site5993],10.1 ± 0.035
14,TTGTAAGAAAAACACACACACACATATATATATATA [CACACA_site795],10.1 ± 0.014
15,AAAGAAAGAAAGAATACACACACACCGATATATATA [CACACA_site9246],9.77 ± 0.31
16,ATATTGGAATAAATTTGTACATATATATATTATTCA [XGTACX_site916],8.7 ± 0.44
17,CACAAACAAAGACACACACACACACGCACAAAAATG [CACACA_site7193],10.3 ± 0.21
18,TTATTTATAATATATACACACTAACATTATTTATCC [CACACA_site4835],8.8 ± 0.51
19,AAAAAACAATTTGTGTGTACACATGATACGTTCGAT [XGTACX_site4112],9.39 ± 0.28
20,ATACAATAAAGGTGTACACATATATGATGCAAGATG [CACACA_site5897],9.29 ± 0.52
21,GGTAATTATTTTGGTTGTACTCAAATATATAATATT [XGTACX_site291],8.89 ± 0.23
22,AAAAAAAAAAAAGAACGTACAAATTAATTTATAGAA [XGTACX_site5584],8.73 ± 0.57
23,TATATATATGGACACACACACATATAAATAAATAAA [CACACA_site4406],9.71 ± 0.49
